Data taken from PubChem BioAssay AID686996 (Broad Institute, 2013).
Where “and” joins values, the source holds several entries; their conditions need not be identical. Equal entries are not always repeated. The whole screen tested about 350,000 compounds, of which about 1,900 (0.54%) were called active.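 Rule for the calls: active = mean inhibition across replicates at least about 35%, with every replicate also reaching that limit (limit read from the data); inconclusive = only one of the two criteria met; inactive = neither criterion met.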 This excerpt belongs to a sample that is enriched for actives. Where a structure was tested more than once in an assay, its records may differ in their call.

What follows are molecules tested against Caspase-6 (Homo sapiens) (UniProt P55212) (assay: human caspase-6 inhibitors, primary screen, biochemical, VEID-R110 fluorescence, single point, set 2 (AID 686996;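 note: 0% = median of neutral control wells and 100% = no fluorescence left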)). Settings: purified caspase-6, Z-VEID-R110 cleavage fluorescence; at 12.5 µM; stronger effect = higher value.
Sequence of Caspase-6 (Homo sapiens) (P55212 24-179 limits assumed): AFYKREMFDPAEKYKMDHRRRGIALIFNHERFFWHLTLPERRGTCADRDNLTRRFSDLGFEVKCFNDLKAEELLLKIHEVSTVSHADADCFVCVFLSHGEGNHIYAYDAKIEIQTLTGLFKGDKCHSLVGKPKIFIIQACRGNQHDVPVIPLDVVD
Sequence of Caspase-6 (Homo sapiens) (P55212 194-293 limits assumed): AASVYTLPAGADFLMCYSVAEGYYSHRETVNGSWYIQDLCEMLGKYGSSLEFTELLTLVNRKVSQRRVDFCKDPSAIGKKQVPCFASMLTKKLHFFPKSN
CC(C)(C)[S@@](=O)N1Cc2cc(C(=O)O)nc(-c3cccc(-c4cccc(F)c4)c3)c2[C@H]1CCO was tested, and the inhibition was -2.52% (inactive).
With O=C(Nc1ccc2c(c1)OCO2)C1CC1(Cl)Cl (stereo not given) the inhibition was -1.32% (inactive).
In the case of C[C@@H]1CN([C@H](C)CO)C(=O)c2c(c3ccccc3n2C)-c2ccccc2CO[C@H]1CN(C)S(=O)(=O)c1ccccc1F, the inhibition was -0.557% (inactive).
Cc1noc(C)c1NC(=O)N(C)C[C@H]1Oc2ccc(N(C)C)cc2CC(=O)N([C@H](C)CO)C[C@H]1C was tested, and the inhibition was -3.82% (inactive).
O=C(NC(=O)N1CCOCC1)c1ccccc1 was tested, and the inhibition was -0.559% (inactive).
In the case of COC(=O)CCCCC1=CCC2C(=O)C=C(O)C2C1 (stereo not given), the inhibition was 70.5% (active).
In the case of CCCN1[C@H](C(=O)N[C@H](C)c2ccccc2)[C@@H](CO)[C@@H]2Cn3c(ccc(-c4ccccc4)c3=O)[C@@H]21, the inhibition was -1.76% (inactive).
N#Cc1c(N2CCCCC2)nc(N)c2c(N)nc(SCC(=O)O)cc12 was tested, and the inhibition was 43.3% (active).
In the case of C/C=C/c1ccc([C@H]2[C@@H](CO)N(C(C)=O)[C@H]2CNC(=O)c2ccncc2)cc1, the inhibition was -0.501% (inactive).
CCO[C@H]1OC(C(=O)N2CCOCC2)=C[C@@H](c2ccc3c(c2)OCO3)[C@@H]1CCCO was tested, and the inhibition was 38.4% (active) and 1.81% (inactive).
CCOC(=O)c1ccc(Nc2cc3ccccc3c(=O)[nH]2)cc1 was tested, and the inhibition was 87.8% (active).
COc1cccc(NC(=O)Nc2ccc3c(c2)C(=O)N(C)[C@@H]2CC[C@@H](CC(=O)NCCc4ccccc4)O[C@H]2CO3)c1 was tested, and the inhibition was 1.41% (inactive).
For O=C(CSc1nc(O)c(Cc2ccccc2)c(=O)[nH]1)Nc1nc2c(s1)CCCC2, the inhibition was 9.11% (inactive).
For C/C=C/c1ccc([C@@H]2[C@H](CO)N(S(=O)(=O)Cc3ccccc3)C23CN(C(=O)C2CCOCC2)C3)cc1, the inhibition was 0.958% (inactive).
With C[C@H]1CN([C@@H](C)CO)S(=O)(=O)c2ccc(-c3ccncc3)cc2O[C@H]1CN(C)S(C)(=O)=O the inhibition was -2.14% (inactive).
With Cc1noc(C)c1NC(=O)Nc1ccc2c(c1)C(=O)N([C@H](C)CO)C[C@@H](C)[C@@H](CN(C)Cc1ccccc1)O2 the inhibition was -0.453% (inactive).
With CC(C)NC(=O)N(C)C[C@H]1Oc2ncc(C#CC3CC3)cc2C(=O)N([C@H](C)CO)C[C@@H]1C the inhibition was -0.116% (inactive).
With CC(C)NC(=O)N(C)C[C@H]1Oc2ccc(NS(C)(=O)=O)cc2CC(=O)N([C@@H](C)CO)C[C@H]1C the inhibition was -2.92% (inactive).
With O=C(N[C@@H]1CC[C@@H](CC(=O)N2CCc3ccccc3C2)O[C@H]1CO)C1CC1 the inhibition was -3.42% (inactive).
For O=C(CCC(=O)c1ccccc1)NCc1cccc(C(F)(F)F)c1, the inhibition was -0.291% (inactive).
For Cc1ccccc1NC(=O)CN1C(=O)N/C(=C\c2cccn2-c2cccc(C(=O)O)c2)C1=O, the inhibition was 63.2% (active).
For C[C@H](CO)N1C[C@H](C)[C@H](CN(C)S(C)(=O)=O)Oc2ccc(NC(=O)CCCN(C)C)cc2C1=O, the inhibition was -7.82% (inactive).
For C[C@@H]1CN([C@@H](C)CO)C(=O)c2cccc(NS(=O)(=O)c3ccc(Cl)cc3)c2O[C@@H]1CN(C)Cc1ccccc1, the inhibition was 0.793% (inactive).
In the case of Cc1c(C(=O)Nc2ccccc2)sc2nc3n(c(=O)c12)CCCCC3, the inhibition was 14.7% (inactive).
For O=C(Nc1ccncc1)c1ccc([N+](=O)[O-])cc1Cl, the inhibition was -0.931% (inactive).
For Cc1ccc(S(=O)(=O)N(C)C[C@@H]2Oc3c(NS(C)(=O)=O)cccc3C(=O)N([C@@H](C)CO)C[C@H]2C)cc1, the inhibition was 0.89% (inactive).
O=C(C[C@@H]1CC[C@H]2[C@@H](COC[C@H](O)CN2C(=O)Nc2ccccc2)O1)NCc1ccccc1F was tested, and the inhibition was -1.64% (inactive).
For C[C@@H]1CN([C@H](C)CO)C(=O)Cc2cc(NC(=O)NC3CCCCC3)ccc2O[C@H]1CN(C)S(=O)(=O)c1ccc(Cl)cc1, the inhibition was 0.436% (inactive).
For COc1ccccc1CN1CC[C@@H]2[C@@H](CO)Nc3ccc(C#Cc4ccccc4)cc3[C@@H]21, the inhibition was 0.663% (inactive).
With C[C@@H]1CN([C@@H](C)CO)C(=O)c2cc(C#CC3CC3)cnc2O[C@@H]1CN(C)C(=O)Cc1ccccn1 the inhibition was 0.481% (inactive).
For CC(C)NC(=O)N(C)C[C@@H]1Oc2ccc(NS(=O)(=O)c3cn(C)cn3)cc2C(=O)N([C@@H](C)CO)C[C@@H]1C, the inhibition was 0.64% (inactive).
CN(CCOc1ccccc1)C(=O)c1cc(-c2ccco2)nc2ccccc12 was tested, and the inhibition was 4.78% (inactive).
For CCS(=O)(=O)N1CC2(CN(Cc3cc(F)ccc3F)[C@@H](CO)c3c2c2ccc(OC)cc2n3C)C1, the inhibition was -1.32% (inactive).
COc1ccc(C(=O)/C=C/c2ccc(-c3ccccc3)cc2)cc1CSCC(=O)O was tested, and the inhibition was 63.7% (active).
With C[C@@H](O)C#Cc1ccc([C@H]2[C@@H](CO)N3CCCCN(S(=O)(=O)c4ccccc4)C[C@@H]23)cc1 the inhibition was -3.52% (inactive).
With O=C(O)CCn1c(O)c(C=C2N=c3ccccc3=N2)sc1=S the inhibition was 35.5% (active).
Cc1ccccc1NC(=O)Cn1c(=O)n(CC2CCCO2)c(=O)c2ccccc21 (stereo not given) was tested, and the inhibition was 6.2% (inactive).
With C[C@H]1CN([C@@H](C)CO)C(=O)Cc2cc(NS(=O)(=O)c3ccccc3)ccc2O[C@H]1CN(C)Cc1ccc(C(=O)Nc2ccccc2N)cc1 the inhibition was -0.988% (inactive).
With Cc1ccc(S(=O)(=O)N[C@H]2CC[C@H](CC(=O)O)O[C@H]2CO)cc1 the inhibition was 3% (inactive).
In the case of COc1ccc(Br)cc1/C=N/Nc1ccc(S(=O)(=O)Nc2ccccc2C(=O)O)cc1[N+](=O)[O-], the inhibition was 49.3% (active).
CC1CN(C(=O)c2ccccc2NS(=O)(=O)c2cccc([N+](=O)[O-])c2)CC(C)O1 (stereo not given) was tested, and the inhibition was 0.082% (inactive).
With O=C(C[C@H]1CC[C@H]2NC[C@@H](O)COC[C@@H]2O1)NCCN1CCCC1 the inhibition was -1.22% (inactive).
With CC(C)(O)C#Cc1ccc([C@H]2[C@@H](CO)N3CCCCN(C(=O)c4ccncc4)C[C@H]23)cc1 the inhibition was 1.18% (inactive).
In the case of N#CC1=C(N)Oc2[nH]c(=S)[nH]c(=O)c2C12C(=O)Nc1ccccc12 (stereo not given), the inhibition was 45.4% (active).
For COc1ccc(-c2cc3ncccc3cn2)cc1, the inhibition was 1.91% (inactive).
In the case of C[C@@H]1CCCCO[C@H](CN(C)C(=O)Cc2ccccc2)[C@H](C)CN([C@H](C)CO)C(=O)c2cc(NS(=O)(=O)c3cn(C)cn3)ccc2O1, the inhibition was -3.5% (inactive).
With Cc1ccc(-c2nn(-c3ccccc3)cc2/C=C2\SC(=S)N(CCCCCC(=O)O)C2=O)o1 the inhibition was 49.9% (active).
For O=C(NC[C@@H]1N[C@@H](CO)[C@H]1c1ccc(-c2cccnc2)cc1)c1cccc(F)c1, the inhibition was 0.599% (inactive).
In the case of CCC(C)CN1C(=O)CN(S(C)(=O)=O)CC1(C)C(=O)Nc1ccc2c(c1)OCCO2 (stereo not given), the inhibition was 39.7% (active).
In the case of COC(=O)c1cn(C(=O)c2ccc(Cl)cc2)c2ccccc12, the inhibition was 0.734% (inactive).
O=C(C[C@@H]1CC[C@@H](NS(=O)(=O)c2ccc(F)cc2)[C@@H](CO)O1)NCCc1ccncc1 was tested, and the inhibition was 3.03% (inactive).
For O=C(CCS(=O)(=O)c1ccc(Br)cc1)NCCc1ccc(Cl)cc1, the inhibition was 49% (active).
Cc1cc(/C=C2/SC(=O)N(CC(=O)OC(C)C)C2=O)c(C)n1C was tested, and the inhibition was 1.11% (inactive).
With CCOc1ccc(OCC)c(NC(=O)CCS(=O)(=O)c2ccc(C)cc2)c1 the inhibition was 0.288% (inactive).
COc1ccc(CN(C)C[C@@H]2Oc3ccc(NC(=O)Nc4ccc(F)cc4)cc3CC(=O)N([C@@H](C)CO)C[C@H]2C)cc1 was tested, and the inhibition was 3.48% (inactive).
For C[C@@H]1CCCCO[C@H](CN(C)S(=O)(=O)c2ccc(Cl)cc2)[C@H](C)CN([C@H](C)CO)C(=O)c2cc(NC(=O)NC3CCCCC3)ccc2O1, the inhibition was -2.73% (inactive).
With CCC(=O)N1CCCCN2[C@H](C1)[C@@H](c1ccc(C#CCOC)cc1)[C@@H]2CO the inhibition was -1.73% (inactive).
For COc1ccc2c3c(n(C)c2c1)[C@H](CO)N(CC1CCCCC1)CC31CCN(Cc2nccs2)CC1, the inhibition was -2.93% (inactive).
For CN(c1ccccc1)S(=O)(=O)c1cccc(NC(=O)Cc2ccc(Cl)cc2)c1, the inhibition was -0.727% (inactive).
With CCN=c1sc(C(=O)Nc2ccccc2)c(C)n1CC the inhibition was 67.5% (active).
With CC(C(=O)NC1CCS(=O)(=O)C1)N1C(=O)/C(=C/c2ccc(Cl)cc2)SC1=S (stereo not given) the inhibition was 4.77% (inactive).
With COc1ccccc1CCC(=O)OCC(=O)N1CCN(S(=O)(=O)c2ccc(C)cc2C)CC1 the inhibition was 0.558% (inactive).
With C[C@@H]1CN([C@@H](C)CO)C(=O)Cc2cc(NC(=O)CCN3CCOCC3)ccc2O[C@H]1CN(C)S(=O)(=O)c1ccccc1 the inhibition was -0.675% (inactive).
With COc1ccc(NS(=O)(=O)c2cccc3nsnc23)cc1Cl the inhibition was -0.203% (inactive).
In the case of COc1ccc(C(=O)COC(=O)c2ccc([N+](=O)[O-])s2)cc1OC, the inhibition was 0.899% (inactive).
In the case of Cc1nc2ccccc2c(=O)n1-c1ccc(NS(=O)(=O)c2ccc(F)cc2F)cc1, the inhibition was 49.9% (active).
COc1c(O)cc2oc(-c3ccc(O)c(O)c3)cc(=O)c2c1O was tested, and the inhibition was 39.1% (active).
With COCC#Cc1cnc2c(c1)C(=O)N([C@H](C)CO)C[C@H](C)[C@H](CN(C)C(=O)Nc1ccccc1OC)O2 the inhibition was 0.658% (inactive).
For C#CCNc1ccc(C(=O)OCC)cc1, the inhibition was -1.16% (inactive).
In the case of Cc1cc(C(=O)OCC(=O)N2c3ccccc3NC(=O)C2(C)C)c(C)n1-c1ccccc1, the inhibition was -1.9% (inactive).
In the case of CN(C)[C@@H]1C(=O)C(C(N)=O)=C(O)[C@@]2(O)C(=O)C3=C(O)c4c(O)ccc(Cl)c4[C@@H](O)[C@H]3C[C@@H]12, the inhibition was 49.5% (active).
In the case of COc1ccc(NC(=O)O[C@H]2[C@H](OC(=O)Nc3ccc4c(c3)OCO4)[C@@H](OC(=O)Nc3ccc4c(c3)OCO4)[C@@H](OC)O[C@@H]2CO)cc1, the inhibition was -3.42% (inactive).
With C[C@@H]1CN([C@@H](C)CO)C(=O)Cc2cc(NS(C)(=O)=O)ccc2O[C@H]1CN(C)C(=O)Nc1ccccc1 the inhibition was 2.54% (inactive).
COCCNc1nc(Nc2ccccc2Cl)c2sc(-c3ccccc3)cc2n1 was tested, and the inhibition was 35.1% (active).
Cc1cccc(-c2ccc(C3[C@@H]4CN(C(=O)Nc5ccc(C(F)(F)F)cc5)C[C@H]3N4)cc2)c1 (stereo not given in full) was tested, and the inhibition was 17.5% (inactive) and -2.54% (inactive).
